In the library only some 2.3% were active in any assay of this set; here they are far more common.
CHRM1 agonist: human M1 muscarinic receptor agonism | activation, % at 3 µM | AID 588814 | actives 0.33% (n = 360,000) | CHO-K1 hM1, Fluo-8 calcium fluorescence, agonist mode; 0% DMSO, 100% acetylcholine EC100;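 active means activation above the run's mean compound activation plus 3 SD, cut at about 16% in these data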;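 further: peak over basal fluorescence ratio within a 140 s kinetic read after compound addition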
Target sequence (P11229 whole entry, looked up): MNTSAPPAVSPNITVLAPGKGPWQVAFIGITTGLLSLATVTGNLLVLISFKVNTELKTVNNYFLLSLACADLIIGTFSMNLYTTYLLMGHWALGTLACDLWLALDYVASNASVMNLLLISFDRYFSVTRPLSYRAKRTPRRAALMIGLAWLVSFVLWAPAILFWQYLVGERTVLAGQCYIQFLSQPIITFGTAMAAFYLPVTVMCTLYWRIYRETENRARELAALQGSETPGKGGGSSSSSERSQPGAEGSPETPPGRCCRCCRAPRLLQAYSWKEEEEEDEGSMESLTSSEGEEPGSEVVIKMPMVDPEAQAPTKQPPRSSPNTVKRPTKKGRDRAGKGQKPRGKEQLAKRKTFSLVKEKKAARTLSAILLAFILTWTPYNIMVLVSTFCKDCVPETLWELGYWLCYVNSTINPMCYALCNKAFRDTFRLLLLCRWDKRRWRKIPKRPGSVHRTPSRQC
CHO-K1 Ca ag: counter-screen for M1 agonists: effect in parental CHO-K1 cells | Fluo-8 calcium fluorescence; scaled to maximal ATP response, vehicle zero | actives 0.48% (n = 360,000) | activation, % at 3 µM; in the data active means activation above about 15%;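 further: untransfected CHO-K1 host cells lacking M1 receptor as counterscreen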
CHO-K1 Ca PAM: M1 PAM counterscreen hit in parental CHO-K1 cells. actives 0.02% (n = 360,000). activation, % at 3 µM. ATP EC20, Fluo-8 calcium fluorescence; 0% at ATP EC20, 100% at ATP max;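 active means activation above the run cutoff, the mean activation of all test compounds plus 3 SD, cut at about 40% in these data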;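 further: peak over basal fluorescence ratio in a 140 s read after ATP addition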
CHRM1 antagonist: antagonists of human M1 muscarinic receptor | inhibition, % at 3 µM | CHO-K1 hM1, Fluo-8 calcium fluorescence, ACh EC80 antagonist | P11229 | actives 1.3% (n = 360,000) | AID 588852;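 active means percent inhibition above its own plate's cutoff, namely the mean of that plate's compound wells plus 3 SD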;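 further: peak over basal fluorescence ratio during 140 s after agonist addition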
M1 PAM: potentiates human M1 receptor response to acetylcholine | CHO-K1 hM1, Fluo-8 calcium fluorescence, ACh EC20; 0% = ACh EC20, 100% = maximal ACh | actives 0.088% (n = 360,000) | P11229 | activation, % at 3 µM; in the data active means activation above about 19%, passing the limit was not always enough
CHO-K1 Ca antag: nonselective inhibitor or artifact in parental CHO-K1 cells; ATP-induced calcium, Fluo-8 fluorescence; inhibition, % at 3 µM; actives 0.6% (n = 360,000); AID 602250;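 active means inhibition above a per-plate cutoff, the plate's mean sample inhibition plus 3 SD, cut at about 24% in these data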
Of the large screens only hits and unclear results are named; the others gave an inactive call.

O=C1CC(N(O)c2ccccc2)C(=O)N1c1cc(Cl)cc(Cl)c1 (configuration not stated)	CHRM1 agonist 27
COC(=O)C(CCSC)NC(=O)c1cc2c(n(-c3ccc(C)cc3)c1=O)CCCC2=O (configuration not stated)	none
Cc1cc(C)n(-c2nc(NC(C)(C)C)nc(NC(C)(C)C)n2)n1	none
COc1ccc(-c2nc(-c3ccc(NC(=O)c4ccncc4)cc3)no2)cc1OC	CHRM1 antagonist 39
O=C(Nc1ncc(S(=O)(=O)c2ccc([N+](=O)[O-])cc2)s1)c1ccccc1F	CHRM1 agonist 30, CHRM1 antagonist 32
O=C(Nc1ccc(N2CCN(C(=O)c3ccccc3)CC2)c(Cl)c1)c1ccc(Br)o1	none
CC1(C)CC(=O)c2sc(NS(=O)(=O)c3ccc(F)cc3)nc2C1	none
O=C(Nc1ccccc1C(F)(F)F)c1ncn[nH]1	none
O=[N+]([O-])c1ccccc1Oc1ccc(S(=O)(=O)N2CCOCC2)cc1	none
COc1cc(/C=C2/SC(=S)N(CC3CCCO3)C2=O)ccc1O (configuration not stated)	CHO-K1 Ca ag 18
COc1cc(C(=O)NCc2cccnc2)ccc1OCC(=O)Nc1cccc(C(F)(F)F)c1	CHO-K1 Ca ag 17
O=C(Nc1cccc(O)c1)C1CC(c2ccc(Cl)cc2)=NO1 (configuration not stated)	none
CC1CC(C)CN(c2ccc(-n3cnnn3)cc2[N+](=O)[O-])C1 (configuration not stated)	none
CCc1nc2c(OCC(=O)c3ccc(F)cc3)cccn2c1N(C)C(=O)c1cccs1	CHO-K1 Ca antag 26.5
Cc1cc(C)c2c(=O)n(CC(=O)Nc3ccc(Br)c(C)c3)sc2n1	none
COc1ccc(N2CCN(C(CNC(=O)CC(C)(C)C)c3ccc4c(c3)OCO4)CC2)cc1 (configuration not stated)	CHRM1 antagonist 31
OCCN1CCN(CC/C=C2/c3ccccc3CSc3ccccc32)CC1	none
Cc1ccc(OC(C)C(=O)Nc2ccc(S(=O)(=O)N3CCOCC3)cc2)cc1 (configuration not stated)	CHRM1 agonist 22.0
COc1ccc(CCNC(=O)C(=O)NCC2CCCN2S(=O)(=O)c2ccc(OC)cc2)cc1 (configuration not stated)	CHRM1 antagonist 27
Cc1ccc(OCCOC(=O)C2CCN(S(=O)(=O)c3ccc(C)c(C)c3)CC2)cc1	none
Cc1ccc(CN2C(=O)c3ccccc3C2c2nnnn2C(C)C)cc1 (configuration not stated)	none (no result: CHRM1 agonist, CHRM1 antagonist, M1 PAM)
CC(C)C(NC(=O)c1c(F)cccc1F)C(=O)N1CCN(c2ncccn2)CC1 (configuration not stated)	none
Cc1c(CCOC(=O)c2ccc(Cl)cc2Cl)sc[n+]1CC(=O)c1ccccc1	CHRM1 antagonist 95.3
COc1ccc(CCNC(=O)c2ccc(CN3CCC(Cc4ccccc4)CC3)cc2)cc1OC	CHRM1 antagonist 47.7
COC(=O)c1cc(NC(=S)NCc2ccc(Cl)cc2)cc(C(=O)OC)c1	CHO-K1 Ca antag 24.4
COCC(=O)N1CCC2CC1c1c(-c3ccc(C(F)(F)F)cc3)cccc12 (configuration not stated)	none
CSc1nc2c(c(=O)[nH]1)C(c1ccc(Br)cc1)CC(=O)N2 (configuration not stated)	CHO-K1 Ca ag 16
O=C(CC1CC2CCC1C2)N1CCN(S(=O)(=O)c2ccc(C(F)(F)F)cc2)CC1 (configuration not stated)	none
Cc1nc2sc(C(c3ccccc3)N3CCN(CCO)CC3)c(O)n2n1 (configuration not stated)	CHO-K1 Ca antag 30.7
CCC(=O)N1CCN(c2ccc(NC(=O)c3cc4ccccc4o3)cc2Cl)CC1	CHRM1 antagonist 18
Cn1c2ccccc2c(=O)c2ccc(C#CC3(O)CCCCC3)cc21	CHRM1 antagonist 39
C[C@H]1CN([C@@H](C)CO)C(=O)CCCn2nncc2CO[C@@H]1CN(C)Cc1ccc(-c2ccccc2)cc1	CHRM1 antagonist 37
CC1(C)N=C(SCC(=O)Nc2ccc(Cl)cc2Cl)C(c2ccccc2)=N1	none
C[n+]1c(-c2ccccc2)cc2c(=Cc3ccc([N+](=O)[O-])cc3)c3ccccc3n21	CHRM1 antagonist 42.2
COc1ccccc1CNC(=O)COC(=O)c1n[nH]c2ccccc12	none
Cc1c(CCOC(=O)CC23CC4CC(CC(C4)C2)C3)sc[n+]1CC(=O)c1ccccc1	none
COc1ccc(/C=C(/NC(=O)c2ccco2)C(=O)N2CCCCCC2)cc1OC	none
Cc1ccccc1/C=C/C(=O)NCC(=O)N1CCC(N(C)C2CCCCC2C)CC1 (configuration not stated)	CHRM1 antagonist 26.5
CCCC(=O)Nc1nnc(Cc2ccccc2)s1	CHO-K1 Ca antag 30.9
COc1cc(S(=O)(=O)N(C)C2CCCCC2)c(C)cc1C	none

Compound activity from PubChem BioAssay.
